Sampled rows, rich in hits. Any-hit rate of the full collection: about 18%.
DT40 TDP1 CPT = DT40-hTDP1 cell growth loss with CPT | chicken DT40 Tdp1-/-;hTDP1 cells + 20 nM CPT, ATP luminescence, 48 h | Potency, µM (highest dose often 46.2 µM), for the others: at the top dose activity change, negative = growth inhibition, hits mostly inhibitors | hit rate 12% among 420,000 | AID 686979; further: potency means the concentration at half of the fitted maximal effect; on the % scale 0 is the no-effect control and ±100 the full control effect; nearly all actives have a fitted effect of over 55% in size
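Cell growth measured by CellTiter-Glo luminescence after a minimum 48 h, 37 C compound exposure with 20 nM CPT in Tdp1-knockout DT40 cells stably expressing hTDP1, seeded 400/well; qHTS titration format.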
TDP1 block = blocks human tyrosyl-DNA phosphodiesterase 1; Q9NUW8; recombinant TDP1, AlphaScreen DNA substrate cleavage; Potency, µM (doses to about 130 µM), for the others: at the top dose activity change, negative = inhibition, actives largely listed as inhibitors; hit rate 0.28% among 350,000; AID 485290; further: potency means the concentration at half of the fitted maximal effect; on the % scale 0 is the no-effect control and ±100 the full control effect; nearly all actives have a fitted effect of over 40% in size
Target sequence (Q9NUW8 whole entry, looked up): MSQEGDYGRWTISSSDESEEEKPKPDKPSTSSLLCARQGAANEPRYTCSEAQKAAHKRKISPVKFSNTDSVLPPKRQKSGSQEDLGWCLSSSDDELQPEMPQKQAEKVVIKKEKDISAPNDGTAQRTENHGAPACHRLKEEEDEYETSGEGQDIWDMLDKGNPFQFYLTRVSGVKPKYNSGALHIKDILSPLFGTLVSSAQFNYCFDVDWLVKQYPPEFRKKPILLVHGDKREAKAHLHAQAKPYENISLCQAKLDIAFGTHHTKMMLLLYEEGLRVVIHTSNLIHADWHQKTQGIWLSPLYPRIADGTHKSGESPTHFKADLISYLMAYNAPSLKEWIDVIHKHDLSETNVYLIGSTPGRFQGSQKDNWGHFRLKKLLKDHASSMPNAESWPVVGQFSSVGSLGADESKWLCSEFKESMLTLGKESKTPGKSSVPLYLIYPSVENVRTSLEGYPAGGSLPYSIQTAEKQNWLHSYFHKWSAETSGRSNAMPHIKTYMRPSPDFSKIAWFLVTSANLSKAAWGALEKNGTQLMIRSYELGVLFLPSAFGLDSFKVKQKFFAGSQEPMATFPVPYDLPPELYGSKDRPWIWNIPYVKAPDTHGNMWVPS
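Compounds were preincubated with Tdp1 (1 nM final) for 15 min at room temperature before substrate (15 nM final) started a 5 min reaction; beads (10 ug/ml final) were then added for 10 min before AlphaScreen detection.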
HepG2 viability = HepG2 cytotoxicity, counter-screen for TGF-b inhibitors | HepG2 CAGA-GFP viability, ATP luminescence, 18 h | hit rate 0.76% among 410,000 | Potency, µM (highest dose often 46.1 µM), inactives show at the top dose activity change, negative = cytotoxicity, hits mostly cytotoxic | AID 588856; further: potency means the concentration at half of the fitted maximal effect
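CellTiter-Glo luminescence gave cytotoxicity after 18 hours at 37 degrees C. The cells were HepG2 CAGA-GFP in 1% FBS DMEM, stimulated with 500 pg/mL TGF-beta after compound addition. %Activity was normalised to no-cell wells (complete cell-killing) and DMSO (no toxicity), and curves were fitted and classified.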
IL-1B inflam inh = blocks inflammasome-driven IL-1 beta release; THP-1 LPS/ATP IL-1B secretion, AlphaLISA, 16 h; active compounds read low; activity change, % at 57.5 µM; hit rate 4.7% among 360,000; in the data active means activity change below about -50%; inconclusive means mostly about -30% to -49%; further: on the % scale 0 is the no-effect control and ±100 the full control effect
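Secreted IL-1B measured by AlphaLISA bead assay after 16 h compound exposure of THP-1 cells; compounds (final up to 57.5 uM) added 1 h before LPS (250 ng/mL) and ATP (1.25 mM) stimulation; lower signal means less secretion.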
TGFb SMAD3 inh = TGF-b pathway inhibition; HepG2 CAGA-GFP TGF-b/SMAD3 reporter, GFP fluorescence, 18 h; TGF-beta stimulated, 500 pg/mL final; Potency, µM (titrated, usually from 46.1 µM), for inactives: top-dose activity, negative = inhibition, usual class: inhibitors; hit rate 1.2% among 410,000; further: potency means the concentration at half of the fitted maximal effect; on the % scale 0 is the no-effect control and ±100 the full control effect; nearly all actives have a fitted effect of over 65% in size
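HEPG2 CAGA-GFP reporter cells (1000/well, DMEM with 1% FBS) received compounds, then recombinant TGF-beta at 500 pg/mL final for 18 hours at 37 degrees C. Per-cell GFP summed per well was normalised to unstimulated and stimulated DMSO controls before curve fitting.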
DT40 TDP1 no CPT = qHTS for Inhibitors of human tyrosyl-DNA phosphodiesterase 1 (TDP1): qHTS in cells in absence of CPT; DT40 Tdp1-/- hTDP1 cells, no CPT, ATP luminescence, 48 h; Potency, µM (titrated, usually from 46.2 µM), for inactives: at the top dose activity change, negative = growth inhibition, actives largely listed as inhibitors; hit rate 15% among 420,000; further: potency means the concentration at half of the fitted maximal effect; on the % scale 0 is the no-effect control and ±100 the full control effect; nearly all actives have a fitted effect of over 55% in size
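Cells were dispensed at 400 per well, compounds added by pin tool, plates incubated ≥48 hr at 37 °C, then CellTiter-Glo added for 30 min at room temperature before luminescence reading. Line: DT40 Tdp1-/- complemented with hTDP1; camptothecin omitted.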
The depositor's hits bear a star; ? = inconclusive; . = no result shown; ! = not active in a repeat; [ ] = dose if it differs, or a comment. Unless noted, the call rests on the fitted dose curve; in most records, active means well fitted curve in the direction sought with a large enough effect; inconclusive means small, poorly fitted or top-dose-only effect, or another doubt; inactive means no such curve, though single readings can be large; an effect the other way counts as inactive or inconclusive.

SMILES	DT40 TDP1 CPT	TDP1 block	HepG2 viability	IL-1B inflam inh	TGFb SMAD3 inh	DT40 TDP1 no CPT
C=CCOC(=O)N[C@H](c1ccccc1)C(C(C)=O)C(C)=O	.	9%	.	.	.	.
Cn1c(=O)c2c(nc(Oc3ccc(F)cc3)n2Cc2ccc(F)cc2)n(C)c1=O	.	-1%	2%	.	3%	.
O=C1NC(Cc2ccccc2)c2nc3ccc(F)cc3c(=O)n2-c2cc3ccccc3cc21 (stereo not drawn)	5.2µM*	.	-6%	-22	1%	5.2µM*
C=CCOc1ccccc1CNc1ccc2[nH]c(=O)[nH]c2c1	?	3%	-8%	23	-14%	21µM*
O=C(Nc1nc(-c2ccncc2)cs1)c1ccco1	?	6%	-34%	-21	-1%	11µM*
CCc1ccc(OCC(=O)N(Cc2ccc(C(C)C)cc2)C2CCS(=O)(=O)C2)cc1 (stereo not drawn)	16µM*	2%	-50%	.	?	?
O=C(CSc1nc2ccc(NC(=O)c3ccccc3C(=O)O)cc2s1)Nc1ccc(F)c([N+](=O)[O-])c1	7%	9%[0.0935 µM]	-10%	-61*	-34%	-6%
COc1ccc(CC(=O)Nc2cccc(S(=O)(=O)N3CCCC3)c2)cc1OC	15µM*	0%	-27%	-15	-26%	18µM*
Cc1ccccc1C(=O)NCC(=O)OC1CCCCC1=O (stereo not drawn)	-2%	.	0%	-3	4%	1%
COc1ccc(CNC(=O)Cn2c(SCC(=O)Nc3ccc(OC)cc3)nc3ccccc32)cc1	?	-1%	-49%	.	?	?
Cc1ccc2occ(CC(=O)N(Cc3ccc(Cl)cc3)Cc3ccco3)c2c1	?	1%	-21%	.	16µM*	23µM*
Cc1cc(C)c(C)c(S(=O)(=O)Nc2ccccc2C(=O)NN2CCOCC2)c1C	-22%	2%	-5%	14	-4%	-2%
CCn1nc(C)c(CN2CCC3(CCC(CNC(=O)c4ccccc4)O3)CC2)c1C (stereo not drawn)	4%	.	.	.	.	-4%
COc1ccccc1C(NC(=O)C1CCN(CCOc2ccc(Cl)cc2)CC1)c1ccccn1 (stereo not drawn)	?	.	0%	.	28%	?
Cc1ccc(NC(=O)CSCC(=O)NCc2cccc(C(F)(F)F)c2)cc1	?	-12%[0.505 µM]	-14%	15	-22%	-22%
CCN(CC)C(=O)CSc1nc(C)cc(C)c1C#N	4%	4%	6%	9	6%	?
CCCn1c(C)cc(C(=O)COc2ccc(C)nc2[N+](=O)[O-])c1C	?	0%	1%	18	5%	?
COC(=O)[C@]1(C)N[C@H](CN(C)C(=O)C2CCCCC2)[C@@H]2C(=O)N(C)C(=O)[C@@H]21	4%	0%	-5%	29	13%	-8%
CCCCn1c(=N)n(CCOc2ccc(C)cc2)c2ccccc21	4.6µM*	1%	-97%	.	?	5.8µM*
COc1cc2c(cc1OC)C(c1ccc(-c3ccc(Cl)c(Cl)c3)o1)=NCC2	4.1µM*	8%	11µM*!	-59*	11µM*	1.8µM*
CC(=O)Nc1nnc(CCS(=O)(=O)c2ccc(C)cc2)s1	-12%	.	-11%	5	-9%	?
N#CCC(=O)N/N=C/c1c(-c2ccccc2)n(-c2ccccc2)c2ccccc12	?	4%	3%	-10	-4%	21µM*
Cc1sc2ncnc(N3CCC(C(=O)N(C)CC(=O)Nc4ccccc4Cl)CC3)c2c1C	16µM*	5%	-66%	0	-19%	23µM*
COc1ccc(/C=C2\Sc3ccc(C(=O)NCc4cccnc4)cc3N(C)C2=O)cc1OC	21µM*	8%	-4%	-80*	-9%	16µM*

High-throughput results as filed in PubChem.
